In PubChem BioAssay AID1117361 (Southern Research Institute, 2015):
Screen size: about 3,600 compounds; about 900 (25%) were called active. How the calls were made is not given here. Not all results are given here. Results with a measured potency or affinity are listed apart.

Target: Protein Tat (Human immunodeficiency virus type 1 group M subtype B (isolate HXB2)) (UniProt P04608)
Assay: inhibitors of Tat binding to TAR RNA, dose response, counter-screen for Vif-APOBEC3G degradation inhibitor project, biochemical, fluorescence polarization, FAM-labeled TAR RNA (AID 1117361)
Conditions: outcome: dose series up to 100 µM unless noted; series mostly up to 100 µM

Row | Compound | outcome
1 | COc1cc(Cl)c(C)cc1NC(=O)COc1cc(C)nc(C(C)C)n1 | inactive
2 | O=C(CCC(=O)N1CCN(S(=O)(=O)c2ccccc2)CC1)NC1CCCc2ccccc21 (stereo unspecified) | inactive
3 | CCOc1ccc(-c2nc(CN3CCCCC3CCn3cccn3)c(C)o2)cc1 (stereo unspecified) | inactive
4 | N#CCSc1nc2sc3c(c2c(=O)n1C1CCCCC1)CCCC3 | inactive
5 | CN(C)[C@H]1N(C(=O)c2ccc(Br)cc2)N=C2c3ccccc3S(=O)(=O)N21 | inactive
6 | COc1cc(C2NC(=O)NC(C)=C2C(=O)OCC2CCCO2)ccc1O (stereo unspecified) | inactive
7 | COc1ccc(NC(=S)N(CCCN2CCCC2)Cc2ccco2)cc1 | inactive
8 | CCCCCC(=O)N1C[C@@H](n2cc(C3CC3)nn2)[C@H](O)C[C@@H]1c1ccc(C)cc1 | inactive
9 | O=C(O)CCN1CCOCC1 | inactive
10 | COc1cccc(OC)c1C(=O)NC(C)C12CC3CC(CC(C3)C1)C2 (stereo unspecified) | inactive
11 | Brc1ccc(-c2nnc(-c3cccc(Br)c3)o2)cc1 | inactive
12 | O=C1OC(c2ccc(Br)cc2)=N/C1=C\N1CCCCC1 | inactive
13 | CCn1c(SC(C)C)nnc1-c1cc(-c2ccccc2)sc1N | inactive
14 | COCCNC(=O)Cn1ncc2ccsc2c1=O | inactive
15 | Cc1ccc(OCCC(=O)OCC(=O)c2ccc3c(c2)NC(=O)CO3)cc1 | inactive
16 | CCC(C)[C@@H](C(=O)Nc1ccc2c(c1)OCO2)N1Cc2ccccc2C1=O (stereo partly specified) | inactive
17 | Cc1ccc(S(=O)(=O)CCC(=O)Nc2ccc3c(c2)OCO3)cc1 | inactive
18 | CCc1ccc(NC(=O)COC(=O)CCc2nc3cc(S(=O)(=O)N(CC)CC)ccc3n2C)cc1 | inactive
19 | Cc1ccc(S(=O)(=O)NCCC(=O)N2CCN(C/C=C/c3ccccc3)CC2)cc1 | inactive
20 | CCCc1cc(=O)[nH]c(SCC(=O)c2c(C)[nH]c3ccccc23)n1 | inactive
21 | O=C(CSc1nc2ccccc2c(=O)n1NC(=O)c1ccccc1)c1ccccc1 | inactive
22 | COc1ccc(CC(NC(C)=O)C(=O)NC2CCN(S(=O)(=O)c3cccc4ccccc34)CC2)cc1OC (stereo unspecified) | inactive
23 | COc1c(F)c(F)c(C(=O)Nc2ccc3oc(-c4ccncc4)nc3c2)c(F)c1F | inactive
24 | CCOC(=O)C1=C(C)NC2=C(C(=O)CC(C)(C)C2)C1c1ccsc1 (stereo unspecified) | inactive

Row | Compound | outcome
25 | CCN(CC)c1ccc(C2NC(=O)NC(C)=C2C(=O)Nc2ccccc2)cc1 (stereo unspecified) | inactive
26 | CCn1c(=O)c(C(=O)NCc2ccccn2)c(O)c2ccccc21 | inactive
27 | CCOC(=O)c1c(O)c2ccccc2n(-c2ccccc2)c1=O | inactive
28 | O=C(CSc1nccn1Cc1ccccc1)Nc1nccs1 | inactive
29 | CC(C)(C)OC(=O)NC(CCNC=C1C(=O)OC(C)(C)OC1=O)C(=O)O (stereo unspecified) | inactive
30 | O=C(Cc1ccc2c(c1)OCCO2)N1CCN(S(=O)(=O)c2cccs2)CC1 | inactive
31 | CC(=O)Nc1nnc(C)s1 | inactive
32 | COc1ccc(CNc2nc3ccccc3n2C)c(O)c1 | inactive
33 | COc1ccc(-c2nnc(-c3ccc(N)cc3)o2)cc1 | inactive
34 | O=C(NCCc1ccncc1)Nc1ccccc1Cl | inactive
35 | O=C(CCCNS(=O)(=O)c1cccc2nsnc12)NCc1ccccc1 | inactive
36 | O=C(NCc1ccco1)c1cc(-c2cccc(Cl)c2)on1 | inactive
37 | Cc1onc(-c2ccccc2)c1C(=O)NCc1cccs1 | inactive
38 | Cc1cc2oc(=O)cc(C)c2c(=O)o1 | inactive
39 | CS(=O)(=O)N1CCc2cc(C(=O)OCC(=O)c3ccccc3)ccc21 | inactive
40 | CCOC(=O)c1c(NC(=O)Cn2cc([N+](=O)[O-])cn2)sc2c1CCC2 | inactive
41 | CCOC(=O)c1c(NC(C)=O)sc2c1CCCNC2=O | inactive
42 | COc1ccc(C)cc1NC(=O)C1CC(=O)OC12CCCCC2 (stereo unspecified) | inactive
43 | Cc1cccc(S(=O)(=O)c2c(N)n(/N=C/c3ccco3)c3nc4ccccc4nc23)c1 | inactive
44 | Nc1c(S(=O)(=O)c2ccccc2)c2nc3ccccc3nc2n1/N=C/c1ccco1 | inactive
45 | CC(=O)N1c2c(cc(Br)cc2S(=O)(=O)N2CCOCC2)CC1C (stereo unspecified) | inactive
46 | CCC(C)(C)n1nnnc1C(c1cc2cc(C)ccc2[nH]c1=O)N1CCCc2ccccc21 (stereo unspecified) | inactive
47 | COc1ccc2cc(C(c3nnnn3C3CCCC3)N3CCc4ccccc4C3)c(=O)[nH]c2c1 (stereo unspecified) | inactive
48 | COC(=O)c1ccc(S(=O)(=O)N2CCN(CCO)CC2)n1C | inactive

Row | Compound | outcome
49 | O=C1c2c(O)ccc(O)c2C(=O)c2c(NCCNCCO)ccc(NCCNCCO)c21 | inactive
50 | COC(=O)COc1ccc2c(c1C)O/C(=C\c1ccco1)C2=O | inactive
51 | O=C(O)COc1ccc(NC(=O)c2ccco2)cc1 | inactive
52 | COc1ccc(NC(=O)c2ccc(-n3cccn3)nc2)cc1 | inactive
53 | COc1ccccc1C1CC(=O)Nc2c1c(=O)n(C)c(=O)n2C (stereo unspecified) | inactive
54 | O=C(Nc1nnc(C2CC2)s1)c1ccc(S(=O)(=O)c2ccccc2)cc1 | inactive
55 | CC(=O)Nc1nnc(-c2c(-c3c(Cl)cccc3Cl)noc2C)o1 | inactive
56 | CC12CCC(C(=O)NCCN3CCCCC3)(CC1=O)C2(C)C (stereo unspecified) | inactive
57 | CC(C)C(C)NC(=O)COc1ccc(S(=O)(=O)N2CCOCC2)cc1Cl (stereo unspecified) | inactive
58 | Clc1cccc(Cl)c1Cn1nnc(-c2cccs2)n1 | inactive
59 | COc1ccc(N(C(=O)COc2ccccc2OC)S(=O)(=O)c2ccc(C)cc2)cc1 | inactive
60 | O=C(CSc1nnnn1-c1ccccc1)Nc1nsc(-c2ccccc2)n1 | inactive
61 | NC(=O)c1ccc(-n2nnnc2SCC(=O)Nc2ccccc2-c2ccccc2)cc1 | inactive
62 | Cc1cc2cc(C=O)c(Cl)nc2cc1C | inactive
63 | Cc1ccccc1OCC(=O)NCC1CCCO1 (stereo unspecified) | inactive
64 | CCOc1cccc(SCc2noc(C(=O)NCC3CCCO3)c2C(=O)O)c1 (stereo unspecified) | inactive
65 | Cc1cc2ncn(C(=O)N3CCOCC3)c2cc1C | inactive
66 | O=C(CN1C(=O)NC2(CCCC2)C1=O)Nc1nc(-c2ccc(F)cc2)cs1 | inactive
67 | COc1ccc(CN2C(=O)c3ccccc3C2C(=O)NCc2cccnc2)c(OC)c1 (stereo unspecified) | inactive
68 | CCOc1ccc(N2C(=O)c3ccccc3C2O)cc1 (stereo unspecified) | inactive
69 | C/C(=N\NC(=O)c1ccc(NS(=O)(=O)c2cccs2)cc1)c1ccccc1 | inactive
70 | Cc1ccc(CN2C(=O)CCC2C(=O)N2CCN(c3ccc(F)cc3)CC2)cc1 (stereo unspecified) | inactive
71 | CC(=O)n1c(Cl)c(NC(=O)CCl)c2ccccc21 | inactive
